Unmarked numbers belong to inactive results. Records with an inconclusive call do not appear. Entries that show only a call come without a potency. Active and inactive are the calls of the source. The call rests on the fitted dose curve; in most records, active means well fitted curve in the direction sought with a large enough effect; inconclusive means small, poorly fitted or top-dose-only effect, or another doubt; inactive means no such curve, though single readings can be large; an effect the other way counts as inactive or inconclusive.
What was measured:
[1] = qHTS for Activators of Parkin Expression: LOPAC Validation Assay (NLuc Reporter) (AID 720572)
Outline: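 Parkin promoter-driven FLuc/NLuc neuronal reporter cells; 24 h plating, 7-pt dose response, 24 h at 37 C/5% CO2; FLuc then NanoLuc reagent, 10 min each, luminescence; DMSO/positive control normalized.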

[2] = target: T1, Hexokinase-4 (Homo sapiens) + Glucokinase regulatory protein (Homo sapiens) (UniProt P35557+Q14397); assay: qHTS assay for inhibitors of recombinant human GCK-GKRP interaction: Diaphorase-coupled assay (AID 743205)
Outline: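 GST-GCK (10 nM) with FLAG-GKRP (10 nM), 5 mM glucose and 0.4 mM ATP in pH 7.6 Hepes; compounds preincubated 20 min with substrate. G6PDH/diaphorase coupling converts resazurin to resorufin, read kinetically (ex 525/em 590 nm) for 30 min.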

[3] = target: T1, Hexokinase-4 (Homo sapiens) + Glucokinase regulatory protein (Homo sapiens); assay: qHTS assay for inhibitors of recombinant human GCK-GKRP interaction: ADP-Glo assay (AID 743206)
Outline: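 GST-GCK and FLAG-GKRP (15 nM each in the dispensed mix, with 2 uM S6P) react with 0.4 mM ATP and 5 mM glucose (final) in Hepes pH 7.6 for 60 min at room temperature. ADP is measured by ADP-Glo luminescence.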

[4] = target: T1, Hexokinase-4 (Homo sapiens) + Glucokinase regulatory protein (Homo sapiens); assay: qHTS assay for inhibitors of recombinant human GCK-GKRP interaction: HTRF assay (AID 743207)
Outline: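 GST-GCK and FLAG-GKRP (5 nM each) were combined with 2 uM S6P in pH 7.1 Hepes/MgCl2/KCl/DTT buffer, then compound and anti-FLAG XL665/anti-GST K antibodies were added. After 60 min at room temperature, HTRF 665/615 nm emission was read.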

[5] = qHTS Assay for Identifying Gametocytocidal Compounds (AID 743244);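 further: actives lower the fluorescent signal which means gametocytes are killed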; conditions: P. falciparum 3D7 stage III-V gametocytes, alamarBlue, 72 h; max response: active compounds read low
Outline: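 P. falciparum 3D7 stage III–V gametocytes (20,000 cells/well) were exposed to compounds for 72 h at 37 °C, 5% CO2. AlamarBlue was then added for 24 h; decreased resorufin fluorescence (Ex 525/Em 598 nm) indicated loss of viability.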

[6] = NS1 protein of Zika virus - qHTS assay to identify small molecule inhibitors in human HEK 293 cells (AID 1347053); further: series mostly up to about 46 µM; nearly all actives have a fitted effect of over 55% in size
Outline: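 Inhibition of NS1 expression was scored in HEK 293 cells given compound 1 h ahead of MR766 virus (MOI = 0.5). Following 24 h at 37 C, two anti-NS1 antibodies generated a TR-FRET signal, scaled between uninfected and infected controls.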

[7] = target: Tyrosine-protein phosphatase non-receptor type substrate 1 (Homo sapiens) + Leukocyte surface antigen CD47 (Homo sapiens) (UniProt P78324+Q08722); assay: CD47-SIRPalpha protein protein interaction - Alpha assay qHTS validation (AID 1347059);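 further: bead proximity luminescence from CD47 binding SIRPalpha after compound preincubation with SIRPalpha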
Outline: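 Binding is measured by AlphaScreen proximity: Ni-NTA acceptor beads capture His-CD47, streptavidin donor beads capture biotin-SIRPalpha. Each of three additions (SIRPalpha with compound, CD47, beads) incubates 30 min at room temperature protected from light.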

[8] = target: N-terminal Xaa-Pro-Lys N-methyltransferase 1 (Homo sapiens) (UniProt Q9BV86); assay: qHTS Assay for Inhibitors of N-terminal methyltransferase 1 (NTMT1): LOPAC validation of the NTMT1 SAHH-coupled ThioGlo3 Assay (AID 1347143);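 further: SAH from peptide methylation measured as thiol fluorescence via SAHH coupling and ThioGlo3; potency means the concentration at half of the fitted maximal effect; nearly all actives have a fitted effect of over 70% in size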
Outline: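 Inhibition of NTMT1 methylation of peptide SPKRIA is followed by converting SAH with SAHH and labelling the released thiol with ThioGlo3. Plates are read at 340/450nm before and 30 min after reagent addition, both at room temperature.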

[9] = test system: Zika virus NS2B-NS3 protease (unlinked); assay: Optimization of GU AMC qHTS for Zika virus inhibitors: Unlinked NS2B-NS3 protease assay (AID 1347151); further: potency means the concentration at half of the fitted maximal effect; nearly all actives have a fitted effect of over 80% in size
Outline: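 Noncovalent complex of NS2B hydrophilic domain and NS3 protease domain, 25 nM final, in 10 mM Tris-HCl pH 8.0, 0.01% Tween 20. AMC fluorescence change over 15 min at room temperature was fitted to a 4-parameter Hill equation.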

[10] = qHTS to identify inhibitors of the type 1 interferon - major histocompatibility complex class I in skeletal muscle: primary screen against the NCATS LOPAC collection (AID 1347405);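 further: lytic HiBiT luminescence reporting HLA-B protein level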
Outline: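 Luminescence from HiBiT fused to endogenous HLA-B in CRISPR-engineered human myoblasts served as the read-out. Cells received 4.0 ng/ml IFN-beta plus compound (seven concentrations, 1:4.3 steps, highest 46 uM final) for 24 hrs before lytic detection.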

[11] = qHTS for inhibitors of adenylyl cyclases using a fission yeast platform: a pilot screen against the NCATS LOPAC library (AID 1347410)
Outline: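 S. pombe CHP2027 (AC9-GNAS-PDE4D2) carrying a PKA-repressed fbp1-GFP reporter was exposed to LOPAC compounds (final up to 57 µM) for 18 h at 30C in the dark, in EMM with histidine, lysine and uracil; GFP gain-of-signal read by laser scanning cytometry.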

[12] = Validation qHTS assay for inhibitors of Activation Induced Cytidine Deaminase (AID): UDG Counterscreen signal (AID 1347427)
Outline: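 Counterscreen read of UDG activity (2 U/mL, 4/3x) in the FRET deamination format with AID (1 uM, 4/3x), DJC20/DJC23 substrates (250 nM, 4x), 4 h at room temperature. NaOH stop, fluorescence at 560 ex/665 em.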

[13] = target: Single-stranded DNA cytosine deaminase (Homo sapiens) (UniProt Q9GZX7); assay: Validation qHTS assay for inhibitors of Activation Induced Cytidine Deaminase (AID): AID signal (AID 1347429)
Outline: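 Fluorescence at 540 nm excitation and 590 nm emission reports ssDNA cytosine deamination by AID, with UDG in the same well. Compound-treated reactions ran 4 hr at room temperature with DJC20/DJC23 substrate, followed by 30 min NaOH treatment.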

[14] = target: Calcium and integrin-binding protein 1 (Homo sapiens) (UniProt Q99828); assay: Validation qHTS for Identification of Calcium Integrin Binding protein 1 (CIB1) Competitor (AID 1508618)
Outline: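 CIB1-GST (1 uM final) incubated 15 min at room temperature with compounds (up to 114 uM), then FITC-labelled alphaIIb peptide (100 nM) added. FP read (Ex 480/Em 540) after 15 min, pH 7.4 buffer containing 5 mM CaCl2.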

[15] = Primary qHTS for small molecule stabilizers of the endoplasmic reticulum resident proteome: Secreted ER Calcium Modulated Protein (SERCaMP) assay (AID 1508630)
Outline: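 GLuc-SERCaMP-expressing SH-SY5Y cells, pretreated 16 h with compound, are challenged with thapsigargin to empty ER calcium stores; after 4 h, coelenterazine is added directly to the medium and luminescence is imaged.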

[16] = target: Rap guanine nucleotide exchange factor 3 (Homo sapiens) (UniProt O95398); assay: Confirmatory qHTS for agonist of cAMP-regulated guanine nucleotide exchange factor 3 (EPAC1) (AID 1645881);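 further: EPAC1 catalysed release of BODIPY-GDP from Rap1B seen as fluorescence loss; nearly all actives have a fitted effect of over 75% in size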
[17] = target: Rap guanine nucleotide exchange factor 4 (Homo sapiens) (UniProt Q8WZA2); assay: Confirmatory qHTS for agonist of cAMP-regulated guanine nucleotide exchange factor 4 (EPAC2) (AID 1645884);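 further: nucleotide exchange releases bodipy-GDP from Rap1 and this lowers its fluorescence; nearly all actives have a fitted effect of over 65% in size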
[18] = target: Rap guanine nucleotide exchange factor 4 (Homo sapiens) (UniProt Q8WZA2); assay: Confirmatory qHTS for antagonist of cAMP-regulated guanine nucleotide exchange factor 4 (EPAC2) (AID 1645885); further: nearly all actives have a fitted effect of over 25% in size
[19] = target: Metallo-beta-lactamase type 2 (Klebsiella pneumoniae) (UniProt C7C422); assay: qHTS to identify inhibitors of the New Delhi Metallo-beta-lactamase (NDM): assay validation screen against the NCATS LOPAC Collection (AID 1794843); further: series mostly up to about 38 µM
Outline: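 Absorbance at 485 nm from nitrocefin turnover (50 uM solution added), read at plateau, gives the read-out. Compounds in DMSO were incubated first with 2 nM final NDM-1 in pH 7.0 HEPES buffer containing 1 uM ZnSO4 and 0.01% Tween20.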

[20] = target: Glutathione peroxidase 1 (Homo sapiens) (UniProt P07203); assay: Primary qHTS Assay for Inhibitors of Recombinant Selenoprotein Glutathione Peroxidase 1 (GPX1) (AID 1845191); further: nearly all actives have a fitted effect of over 65% in size
Outline: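 10 nM GPX1 + cpd, 30 min RT; start w/ 1 mM GSH, 0.5 mM cumene hydroperoxide, 0.5 mM NADPH, 100 nM GR, 0.01% BSA; buffer 50 mM Tris-HCl pH 7.5, 2 mM EDTA, 150 mM NaCl; Fl 340/450, 0 & 15 min.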

[21] = target: Phospholipid hydroperoxide glutathione peroxidase GPX4 (Homo sapiens) (UniProt P36969); assay: Primary qHTS Assay for Inhibitors of Recombinant Selenoprotein Glutathione Peroxidase 4 (GPX4) (AID 1845192); conditions: outcome: dose series up to 50 µM unless noted; further: series mostly up to about 50 µM; nearly all actives have a fitted effect of over 65% in size
Outline: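 NADPH consumption, followed by fluorescence at 340/450 nm between 0 and 15 min, reports GPX4 activity via coupled glutathione reductase (100 nM). Enzyme 200 nM was pre-exposed to compound 30 min; 0.5 mM cumene hydroperoxide and 1 mM GSH served as substrates.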

T1 sequence (P35557 whole entry, looked up): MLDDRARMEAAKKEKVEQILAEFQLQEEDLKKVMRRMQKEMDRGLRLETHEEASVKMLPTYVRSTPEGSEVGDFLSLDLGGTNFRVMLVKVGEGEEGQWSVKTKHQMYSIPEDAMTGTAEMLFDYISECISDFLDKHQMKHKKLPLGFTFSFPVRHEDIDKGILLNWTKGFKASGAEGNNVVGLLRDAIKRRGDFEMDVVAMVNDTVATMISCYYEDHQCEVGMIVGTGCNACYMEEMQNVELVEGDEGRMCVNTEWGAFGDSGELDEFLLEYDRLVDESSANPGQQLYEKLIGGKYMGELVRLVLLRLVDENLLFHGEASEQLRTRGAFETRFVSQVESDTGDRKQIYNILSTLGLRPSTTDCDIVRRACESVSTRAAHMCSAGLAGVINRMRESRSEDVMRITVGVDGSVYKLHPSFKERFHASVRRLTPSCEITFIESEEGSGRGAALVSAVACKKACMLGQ
T1 sequence (Q14397 whole entry, looked up): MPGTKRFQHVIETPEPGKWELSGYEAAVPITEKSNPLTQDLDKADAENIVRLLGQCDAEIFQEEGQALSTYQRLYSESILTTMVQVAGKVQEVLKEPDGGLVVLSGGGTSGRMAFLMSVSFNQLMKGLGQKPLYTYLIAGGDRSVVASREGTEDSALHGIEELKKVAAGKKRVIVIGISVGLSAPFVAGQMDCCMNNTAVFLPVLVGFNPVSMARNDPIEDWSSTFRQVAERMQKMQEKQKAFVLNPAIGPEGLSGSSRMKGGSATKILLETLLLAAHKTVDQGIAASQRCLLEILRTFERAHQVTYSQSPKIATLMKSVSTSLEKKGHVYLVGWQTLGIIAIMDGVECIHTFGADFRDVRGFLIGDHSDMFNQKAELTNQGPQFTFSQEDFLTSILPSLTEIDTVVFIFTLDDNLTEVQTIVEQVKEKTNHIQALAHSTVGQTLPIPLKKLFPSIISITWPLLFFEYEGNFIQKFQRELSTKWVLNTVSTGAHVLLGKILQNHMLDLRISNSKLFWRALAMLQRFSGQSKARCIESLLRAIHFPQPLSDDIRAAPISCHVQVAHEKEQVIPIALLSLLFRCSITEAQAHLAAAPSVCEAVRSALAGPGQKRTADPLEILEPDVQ
Chain of Rap guanine nucleotide exchange factor 4 (Homo sapiens) (Q8WZA2 whole entry, looked up): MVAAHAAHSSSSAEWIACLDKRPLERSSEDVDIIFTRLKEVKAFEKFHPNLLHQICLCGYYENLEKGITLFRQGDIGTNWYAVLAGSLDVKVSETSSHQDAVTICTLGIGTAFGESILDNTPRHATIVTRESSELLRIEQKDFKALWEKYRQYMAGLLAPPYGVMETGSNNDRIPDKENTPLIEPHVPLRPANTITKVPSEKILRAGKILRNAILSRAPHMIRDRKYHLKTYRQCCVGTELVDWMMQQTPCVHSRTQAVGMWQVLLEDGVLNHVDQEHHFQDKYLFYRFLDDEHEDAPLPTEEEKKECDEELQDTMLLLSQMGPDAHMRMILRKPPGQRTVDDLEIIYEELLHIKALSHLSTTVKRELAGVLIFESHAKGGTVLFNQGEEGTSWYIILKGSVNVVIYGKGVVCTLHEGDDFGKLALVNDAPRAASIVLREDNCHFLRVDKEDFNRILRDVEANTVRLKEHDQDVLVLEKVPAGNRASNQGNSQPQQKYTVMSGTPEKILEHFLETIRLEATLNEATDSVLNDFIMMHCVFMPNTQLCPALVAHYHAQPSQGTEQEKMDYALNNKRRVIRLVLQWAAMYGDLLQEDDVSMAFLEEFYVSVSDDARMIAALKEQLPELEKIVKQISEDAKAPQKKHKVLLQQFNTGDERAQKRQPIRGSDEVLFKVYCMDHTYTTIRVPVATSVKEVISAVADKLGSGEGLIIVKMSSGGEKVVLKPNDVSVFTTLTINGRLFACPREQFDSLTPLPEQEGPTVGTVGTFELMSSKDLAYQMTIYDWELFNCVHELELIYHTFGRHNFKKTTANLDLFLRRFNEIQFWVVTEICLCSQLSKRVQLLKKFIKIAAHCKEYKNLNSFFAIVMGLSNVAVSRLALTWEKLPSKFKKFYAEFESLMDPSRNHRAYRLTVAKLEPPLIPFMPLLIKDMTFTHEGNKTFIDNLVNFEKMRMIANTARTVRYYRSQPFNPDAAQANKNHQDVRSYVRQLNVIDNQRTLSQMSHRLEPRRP
Chain of Rap guanine nucleotide exchange factor 3 (Homo sapiens) (O95398 whole entry, looked up): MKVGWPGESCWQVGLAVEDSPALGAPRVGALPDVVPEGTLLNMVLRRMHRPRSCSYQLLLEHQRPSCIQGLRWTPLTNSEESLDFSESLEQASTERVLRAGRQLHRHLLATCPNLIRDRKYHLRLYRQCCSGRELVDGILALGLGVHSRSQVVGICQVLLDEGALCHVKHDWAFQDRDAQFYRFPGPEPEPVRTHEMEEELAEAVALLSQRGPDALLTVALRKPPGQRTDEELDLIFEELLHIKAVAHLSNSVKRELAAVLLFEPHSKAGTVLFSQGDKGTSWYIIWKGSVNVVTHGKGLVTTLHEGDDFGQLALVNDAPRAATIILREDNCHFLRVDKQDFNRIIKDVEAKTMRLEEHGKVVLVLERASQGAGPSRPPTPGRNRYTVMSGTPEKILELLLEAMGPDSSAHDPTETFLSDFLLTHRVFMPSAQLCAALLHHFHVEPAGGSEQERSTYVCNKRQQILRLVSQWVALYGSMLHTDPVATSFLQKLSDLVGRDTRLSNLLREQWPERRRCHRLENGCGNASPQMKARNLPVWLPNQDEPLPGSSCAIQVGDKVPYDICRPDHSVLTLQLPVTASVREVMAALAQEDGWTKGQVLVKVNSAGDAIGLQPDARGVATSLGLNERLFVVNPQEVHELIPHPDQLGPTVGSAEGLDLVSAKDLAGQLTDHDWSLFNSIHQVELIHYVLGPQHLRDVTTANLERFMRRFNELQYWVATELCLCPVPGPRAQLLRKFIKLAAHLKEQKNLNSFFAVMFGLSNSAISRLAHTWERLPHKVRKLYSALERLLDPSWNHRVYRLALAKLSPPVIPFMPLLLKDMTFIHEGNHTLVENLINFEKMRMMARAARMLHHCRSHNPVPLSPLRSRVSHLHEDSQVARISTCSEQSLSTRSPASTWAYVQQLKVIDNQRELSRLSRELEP
Chain of N-terminal Xaa-Pro-Lys N-methyltransferase 1 (Homo sapiens) (Q9BV86 whole entry, looked up): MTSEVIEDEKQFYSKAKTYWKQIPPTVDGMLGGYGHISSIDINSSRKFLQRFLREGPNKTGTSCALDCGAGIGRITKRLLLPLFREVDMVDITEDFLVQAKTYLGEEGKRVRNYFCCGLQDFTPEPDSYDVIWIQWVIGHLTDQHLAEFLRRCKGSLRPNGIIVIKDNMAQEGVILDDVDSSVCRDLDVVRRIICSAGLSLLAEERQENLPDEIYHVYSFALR
Chain of Single-stranded DNA cytosine deaminase (Homo sapiens) (Q9GZX7 whole entry, looked up): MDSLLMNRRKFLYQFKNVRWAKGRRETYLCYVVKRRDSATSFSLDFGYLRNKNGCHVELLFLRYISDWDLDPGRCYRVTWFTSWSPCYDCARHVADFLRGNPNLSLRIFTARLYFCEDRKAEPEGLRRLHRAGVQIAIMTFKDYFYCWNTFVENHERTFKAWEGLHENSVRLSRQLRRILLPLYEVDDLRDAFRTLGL
Chain of Metallo-beta-lactamase type 2 (Klebsiella pneumoniae) (C7C422 whole entry, looked up): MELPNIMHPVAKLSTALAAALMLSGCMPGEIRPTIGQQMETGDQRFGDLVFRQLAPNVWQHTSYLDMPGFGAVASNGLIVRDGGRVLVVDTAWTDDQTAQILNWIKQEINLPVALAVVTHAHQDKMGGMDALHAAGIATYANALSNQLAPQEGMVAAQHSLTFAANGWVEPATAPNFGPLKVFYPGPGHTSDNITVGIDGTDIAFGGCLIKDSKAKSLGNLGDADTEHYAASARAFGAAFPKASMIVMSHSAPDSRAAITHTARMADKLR
Chain of Glutathione peroxidase 1 (Homo sapiens) (P07203 whole entry, looked up): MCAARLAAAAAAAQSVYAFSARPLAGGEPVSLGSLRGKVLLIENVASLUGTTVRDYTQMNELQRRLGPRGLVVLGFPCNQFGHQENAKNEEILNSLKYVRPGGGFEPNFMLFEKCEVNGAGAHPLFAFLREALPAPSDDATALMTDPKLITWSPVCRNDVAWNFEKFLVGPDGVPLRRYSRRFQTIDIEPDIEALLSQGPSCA
Chain of Phospholipid hydroperoxide glutathione peroxidase GPX4 (Homo sapiens) (P36969 whole entry, looked up): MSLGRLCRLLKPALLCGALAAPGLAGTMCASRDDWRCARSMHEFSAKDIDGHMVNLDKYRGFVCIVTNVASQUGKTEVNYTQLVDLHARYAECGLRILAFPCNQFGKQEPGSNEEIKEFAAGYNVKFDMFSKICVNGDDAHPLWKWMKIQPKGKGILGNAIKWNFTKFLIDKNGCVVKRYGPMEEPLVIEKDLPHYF
Chain of Tyrosine-protein phosphatase non-receptor type substrate 1 (Homo sapiens) + Leukocyte surface antigen CD47 (Homo sapiens) (P78324 whole entry, looked up): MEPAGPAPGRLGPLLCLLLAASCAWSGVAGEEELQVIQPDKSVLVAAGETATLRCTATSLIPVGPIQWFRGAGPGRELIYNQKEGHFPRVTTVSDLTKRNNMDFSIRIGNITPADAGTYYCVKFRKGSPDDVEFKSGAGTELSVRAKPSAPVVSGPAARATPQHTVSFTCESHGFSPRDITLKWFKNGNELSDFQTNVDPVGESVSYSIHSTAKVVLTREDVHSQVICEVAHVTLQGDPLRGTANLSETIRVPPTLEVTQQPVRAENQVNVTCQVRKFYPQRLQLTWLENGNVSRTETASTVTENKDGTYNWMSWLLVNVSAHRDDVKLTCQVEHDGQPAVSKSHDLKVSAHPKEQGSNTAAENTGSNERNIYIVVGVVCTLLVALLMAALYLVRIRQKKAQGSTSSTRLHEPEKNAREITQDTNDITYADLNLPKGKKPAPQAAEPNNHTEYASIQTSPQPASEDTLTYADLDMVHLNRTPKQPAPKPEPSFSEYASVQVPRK
Chain of Tyrosine-protein phosphatase non-receptor type substrate 1 (Homo sapiens) + Leukocyte surface antigen CD47 (Homo sapiens) (Q08722 whole entry, looked up): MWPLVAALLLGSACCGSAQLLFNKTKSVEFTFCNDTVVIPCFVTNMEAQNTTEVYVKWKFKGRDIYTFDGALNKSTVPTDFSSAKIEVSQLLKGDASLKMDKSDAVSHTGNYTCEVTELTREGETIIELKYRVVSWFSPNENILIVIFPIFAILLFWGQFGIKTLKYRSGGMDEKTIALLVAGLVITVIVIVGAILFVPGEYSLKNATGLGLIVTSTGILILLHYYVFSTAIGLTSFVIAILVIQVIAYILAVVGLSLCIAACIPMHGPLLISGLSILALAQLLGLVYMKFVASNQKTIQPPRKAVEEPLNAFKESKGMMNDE

Structure (SMILES): N#C/C(=C\c1ccc(O)c(O)c1)C(=O)Nc1ccccc1
- outcome [1]: inactive
- outcome [2]: inactive
- outcome [3]: inactive
- outcome [4]: inactive
- max response [5]: 12.5%
- outcome [6]: inactive
- Potency [7]: inactive
- Potency [8]: 39.8 µM (active)
- Potency [9]: 3.36 µM (active)
- Potency [10]: inactive
- outcome [11]: inactive
- outcome [12]: inactive
- Potency [13]: inactive
- outcome [14]: inactive
- Potency [15]: inactive
- outcome [16]: inactive
- outcome [17]: inactive
- Potency [18]: inactive
- Potency [19]: inactive
- Potency [20]: inactive
- Potency [21]: inactive

Reference: PubChem BioAssay (NCATS)
